Most compounds without a hit are left out; they make up all but 1.7% or so of the library.
LYPLA2 counter: LYPLA2 (human) inhibition in PME1 counter-screen; inhibition, % at 5.9 µM; recombinant LYPLA2, FP-Rh probe fluorescence polarization; AID 2177; 0.38% of 320,000 active;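 active means inhibition above the screen-wide mean plus 3 SD, limit set per campaign, cut at about 26% in these data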
LYPLA1 inh: blocks human lysophospholipase 1, a PME1 counter-screen | AID 2174 | inhibition, % at 5.9 µM | 0.16% of 320,000 active | recombinant LYPLA1, FP-Rh probe fluorescence polarization | O75608;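 active means inhibition above the mean of all tested compounds plus 3 SD, set per campaign, cut at about 14% in these data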;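 further: inhibitors block serine hydrolase probe labeling of LYPLA1 so polarization falls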
Fam108B counter: Fam108B inhibition, counter-screen for RBBP9 inhibitors; recombinant Fam108B, FP-Rh probe fluorescence polarization; inhibition, % at 9.51 µM; 0.33% of 300,000 active;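 active means inhibition above the screen mean inhibition plus 3 SD, computed separately per campaign, cut at about 18% in these data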;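 further: inhibitors lower polarization as less probe binds the enzyme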
PME-1 inh: PME-1 (human) inhibition. Q9Y570. recombinant PME-1, FP-Rh probe fluorescence polarization. inhibition, % at 5.9 µM. 0.53% of 320,000 active;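 active means inhibition above the campaign mean of all compounds plus 3 SD, cut at about 26% in these data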;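 further: competitive labeling of PME-1 active site by serine hydrolase directed probe; inhibitors block probe labeling so polarization falls and inhibition rises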
Target sequence (Q9Y570 whole entry, looked up): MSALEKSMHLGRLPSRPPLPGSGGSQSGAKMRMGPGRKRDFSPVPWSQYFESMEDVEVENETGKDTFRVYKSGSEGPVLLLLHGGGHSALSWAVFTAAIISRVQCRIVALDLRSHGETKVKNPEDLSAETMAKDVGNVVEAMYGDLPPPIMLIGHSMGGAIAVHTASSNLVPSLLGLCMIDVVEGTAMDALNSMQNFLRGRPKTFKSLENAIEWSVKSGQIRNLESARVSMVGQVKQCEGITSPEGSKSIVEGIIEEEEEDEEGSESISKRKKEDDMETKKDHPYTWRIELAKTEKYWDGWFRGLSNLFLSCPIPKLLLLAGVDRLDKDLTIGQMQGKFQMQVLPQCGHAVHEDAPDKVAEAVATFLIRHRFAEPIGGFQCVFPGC
PAD4 inh: inhibitors of human PAD4 | 0.41% of 330,000 active | recombinant PAD4, RCA probe fluorescence polarization | inhibition, % at 6.36 µM | AID 485272;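 active means percent inhibition above a cutoff equal to the mean of all tested compounds plus 3 SD, cut at about 15% in these data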
GSTO1 counter: counter-screen for RBBP9 inhibitors: inhibitors of human GSTO1; recombinant GSTO1, activity-based probe fluorescence polarization; inhibition, % at 5.96 µM; 1.1% of 300,000 active; AID 1974; P78417;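 active means inhibition above the campaign mean inhibition plus 3 SD, cut at about 35% in these data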
Target sequence (P78417 whole entry, looked up): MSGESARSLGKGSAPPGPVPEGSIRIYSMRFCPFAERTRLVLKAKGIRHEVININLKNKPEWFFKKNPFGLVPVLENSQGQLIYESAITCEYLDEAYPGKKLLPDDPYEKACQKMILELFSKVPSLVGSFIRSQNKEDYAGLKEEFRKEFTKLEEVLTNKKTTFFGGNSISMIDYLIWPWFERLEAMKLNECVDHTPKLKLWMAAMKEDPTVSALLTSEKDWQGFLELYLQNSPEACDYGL
PAD4 FP conf: PAD4 (human) inhibition, confirmed. 28% of 1,200 active. inhibition, % at 6.36 µM. recombinant PAD4, RCA probe fluorescence polarization. shares compounds with PAD4 inh;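 active means mean inhibition across replicates above the hit cutoff set by the earlier primary screen, cut at about 15% in these data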;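 further: inhibitors block active-site labeling by the probe so polarization falls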
Of the large screens only hits and unclear results are named; the others gave an inactive call (follow-up assays come after a bar, where shown).

CCc1cc2c(=O)c(-c3nc(C)cs3)coc2cc1O	none
Cc1cc(C)c2nc(NC(=O)c3ccc4c(=O)n5c(nc4c3)CCCCC5)sc2c1	PAD4 inh 36 | PAD4 FP conf 28
CCCC1=Nc2cc(C(=O)NCCCN3CCOCC3)ccc2Sc2ccccc21	none
COC(=O)c1ccc(C(=O)OC)c(NC(=O)COc2ccccc2OC)c1	PAD4 inh 16 | PAD4 FP conf 18
O=C(NC(Cc1ccccc1)C(=O)O)/C(=C/c1ccc(Cl)cc1)NC(=O)c1ccco1 (centres undefined)	none
NC(=S)N/N=C/c1coc2c(ccc3ccccc32)c1=O	none
CC(C)c1ccc(/C=N/n2nnnc2Nc2ccccc2)cc1	PAD4 inh 15.2 | PAD4 FP conf inactive
Cc1ccc2nc(NC(=O)CSc3nncc(=O)n3N)sc2c1	PAD4 inh 19 | PAD4 FP conf inactive
Cn1c(SCC(=O)N/N=C/C=C/c2ccco2)nc2ccccc21	PAD4 inh 51.7 | PAD4 FP conf inactive
CCNc1nc(C)c(CN(C(C)=O)c2ccccc2)nc1C#N	none
N#Cc1c(Cl)nsc1NC(=O)c1ccccc1	none
CN(C)CCN(Cc1ccccc1)c1ccccn1	PAD4 inh 73 | PAD4 FP conf inactive
Cc1c(C(=O)N2CCCCC2)c(S(=O)(=O)N2CCN(c3ccc(Cl)cc3)CC2)c(C)n1C	PAD4 inh 68 | PAD4 FP conf inactive
CC(=O)N(Cc1cc(=O)[nH]c2ccccc12)c1cccc(C)c1	PAD4 inh 53.0 | PAD4 FP conf 44.3
COc1ccc(-n2c(SCC(=O)NCc3cccs3)nc3[nH]ncc3c2=O)cc1	none
O=c1c2ccccc2nc(SCc2ccc([N+](=O)[O-])cc2)n1-c1ccccc1	none
CCCCCCCc1c(O)nc(SCCN(C)C)[nH]c1=O	none
Fc1ccccc1C1CC(c2ccco2)=Nc2ccccc2S1 (centres undefined)	PAD4 inh 19 | PAD4 FP conf inactive
COc1ccc(-c2c/c(=N\c3nc(-c4ccccc4)c(C)s3)c3ccccc3o2)cc1O	PME-1 inh 31, PAD4 inh 33 | PAD4 FP conf 17
O=c1[nH]c(/C(=N\O)c2ccccc2)no1	none
Cc1ccc(-c2nc3sc(C#N)c(N)n3c(=O)c2C#N)cc1	PAD4 inh 62.0, GSTO1 counter 36.2 | PAD4 FP conf inactive
Cc1ccccc1C(=O)NNC(=O)CSc1nc2ccccc2c(=O)[nH]1	PAD4 inh 23.3 | PAD4 FP conf inactive
Cc1sc(NC(=O)CSC2=NCCS2)nc1-c1ccccc1	PAD4 inh 19 | PAD4 FP conf 17
Cc1ccccc1-n1nnnc1Sc1nnnn1-c1ccccc1	PAD4 inh 19 | PAD4 FP conf inactive
CN(C)C(=O)CN(c1ccc2c(c1)OCO2)S(C)(=O)=O	none
O=C(Cn1cnc([N+](=O)[O-])c1)Nc1ccccc1C(F)(F)F	none
Cc1sc(NC(=O)c2ccccc2)c(C(c2ccc(Cl)cc2)N2CCN(CCO)CC2)c1C (centres undefined)	PAD4 inh 17.0 | PAD4 FP conf inactive
COCCn1c(=O)[nH]c2cc(C(=O)N3CCN(c4ccccc4)CC3)ccc2c1=O	none
O=c1c2ccccc2sn1-c1ccccc1	PAD4 inh 36 | PAD4 FP conf 41
Cn1nnnc1Sc1ncnc2scc(-c3ccc(Cl)cc3)c12	none (no result: Fam108B counter, GSTO1 counter)
O=C(COc1ccccc1)N1CCN(c2ccc([N+](=O)[O-])c(N3CCCCC3)c2)CC1	none
COc1ccc(OCc2cc(-c3ccc(Cl)cc3)no2)cc1	none
CCN1C=C(Cc2ccc(F)cc2)C2=C(C1)C(c1ccc(F)cc1)C(C#N)=C(N)O2 (centres undefined)	PAD4 inh 24 | PAD4 FP conf inactive
Cc1nnc(N/N=C/c2ccc(-c3ccccc3F)o2)n1N	PAD4 inh 25 | PAD4 FP conf inactive
C=CCNC(=O)C(=O)NCC1CCCN1S(=O)(=O)c1cccs1 (centres undefined)	PAD4 inh 27 | PAD4 FP conf inactive
CCOC(=O)CC(NC(=O)CCc1c(C)nc2ncnn2c1C)c1ccc(OC(C)C)cc1 (centres undefined)	none
O=S(=O)(Nc1ccccc1Cl)c1cc(NC(=S)NCCN2CCOCC2)ccc1Cl	none
CC(=O)Nc1ccc(NC(=O)/C(Cl)=C/c2ccccc2)cc1	none
CCc1cccc(NS(=O)(=O)c2ccc3c(c2)CCC(=O)N3)c1	PAD4 inh 16 | PAD4 FP conf inactive
COc1cc(CNC(C)(C)CO)ccc1OCC(=O)NC(C)(C)C	none
COCCNC(=S)N=Nc1c(O)[nH]c2ccc([N+](=O)[O-])cc12	none
Cc1ccccc1N1CCN(C(=S)c2ccc([N+](=O)[O-])cc2)CC1	PAD4 inh 19.5 | PAD4 FP conf inactive
Cc1cc(O)ccc1N/C=C/c1onc(C)c1[N+](=O)[O-]	PAD4 inh 37 | PAD4 FP conf inactive
O=C(O)CSc1c2ccccc2cc2ccccc12	PAD4 inh 23 | PAD4 FP conf 20
CCN(C(=O)COC(=O)c1cc(-c2cccc3ccccc23)nc2ccccc12)C1CCS(=O)(=O)C1 (centres undefined)	PAD4 inh 24.1 | PAD4 FP conf inactive
COc1ccc(CNC(=O)N2CCc3ccccc3C2)cc1Cl	none
O=C(OCc1ccc(F)cc1)c1ccc2c(c1)-c1ccccc1C2=O	none
O=C(c1ccc(Cn2c(=O)[nH]c3ccccc3c2=O)cc1)N1CCN(c2ccccn2)CC1	none
Cc1cc(C)n(CC(=O)N2CCCC(N3CCN(c4cccc(C(F)(F)F)c4)CC3)C2)n1 (centres undefined)	none
Cn1c(=O)c2c(ncn2CC(=O)N2CCN(S(=O)(=O)c3ccc(F)cc3)CC2)n(C)c1=O	none (no result: Fam108B counter, GSTO1 counter)
COc1cc(CC(NC(C)=O)C(=O)NC2CCN(C(=O)Nc3ccc(C)cc3)CC2)cc(OC)c1 (centres undefined)	none
O=C(COC(=O)c1cc(-c2cccc3ccccc23)nc2ccccc12)NC1CCS(=O)(=O)C1 (centres undefined)	PME-1 inh 42.6, PAD4 inh 65.4 | PAD4 FP conf 24.2
COc1ccc(-c2nn(-c3ccccc3)cc2/C=C/C(=O)O)cc1[N+](=O)[O-]	none
CCCc1nnc(NC(=O)CSc2nc3ccccc3[nH]2)s1	none
CN(C)C(CNC(=O)c1cc2ccccc2o1)c1ccco1 (centres undefined)	PAD4 inh 88 (no result: LYPLA2 counter, LYPLA1 inh, Fam108B counter, PME-1 inh, GSTO1 counter) | PAD4 FP conf inactive
C[C@@H]1CN([C@@H](C)CO)C(=O)c2cccc(NC(=O)c3nc4ccccc4s3)c2O[C@@H]1CN(C)CC1CC1	none (no result: LYPLA2 counter, LYPLA1 inh, Fam108B counter, PME-1 inh, GSTO1 counter)
O=C(NCCCN1CCOCC1)c1ccc(Cl)cc1Cl	PAD4 inh 15 | PAD4 FP conf inactive
CCN(CC)S(=O)(=O)c1ccc(N=NC2=C(O)CC(C)(C)CC2=O)cc1	none

Screens: PubChem, The Scripps Research Institute Molecular Screening Center
